According to PubChem BioAssay (NCATS):
“And” between values parts separate entries of the source, which are not always exact repeats. Equal entries are not always repeated. Results filed as inconclusive are left out. The source made the active and inactive calls. Calls come from the whole dose curve; as a rule, active = well fitted inhibition curve with a large enough effect; inconclusive = small, poorly fitted or top-dose-only effect; inactive = flat fitted curve, though single readings scatter.

Key:
ECU = assay: qHTS profiling for inhibitors of Plasmodium falciparum proliferation (AID 504749); settings: P. falciparum in erythrocytes, SYBR Green DNA, 72 h; series mostly up to 28.7 µM
Procedure, shortened: (§1)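 In a 72 h erythrocytic culture (37 C, humidified, 5% CO2) at 2.5% hematocrit and 0.3% starting parasitemia, compounds were tested; SYBR Green I in detergent lysis buffer stained parasite DNA overnight.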

FAB9 = assay: as above; settings: P. falciparum in erythrocytes, SYBR Green DNA, 72 h; series mostly up to 28.7 µM
Procedure, shortened: as §1

GB4 = assay: as above; settings: P. falciparum in erythrocytes, SYBR Green DNA, 72 h; series mostly up to 28.7 µM
Procedure, shortened: as §1

HB3 = assay: as above; settings: P. falciparum in erythrocytes, SYBR Green DNA, 72 h; series mostly up to 28.7 µM
Procedure, shortened: as §1

ICS = assay: as above; settings: P. falciparum in erythrocytes, SYBR Green DNA, 72 h; series mostly up to 28.7 µM
Procedure, shortened: as §1

JCK = assay: as above; settings: P. falciparum in erythrocytes, SYBR Green DNA, 72 h; series mostly up to 28.7 µM
Procedure, shortened: as §1

N140 = assay: as above; settings: P. falciparum in erythrocytes, SYBR Green DNA, 72 h; series mostly up to 28.7 µM
Procedure, shortened: as §1

P93_24 = assay: as above; settings: P. falciparum in erythrocytes, SYBR Green DNA, 72 h; series mostly up to 28.7 µM
Procedure, shortened: as §1

P94_40 = assay: as above; settings: P. falciparum in erythrocytes, SYBR Green DNA, 72 h; series mostly up to 28.7 µM
Procedure, shortened: as §1

PAD = assay: as above; settings: P. falciparum in erythrocytes, SYBR Green DNA, 72 h; series mostly up to 28.7 µM
Procedure, shortened: as §1

PC15 = assay: as above; settings: P. falciparum in erythrocytes, SYBR Green DNA, 72 h; series mostly up to 28.7 µM
Procedure, shortened: as §1

PC26 = assay: as above; settings: P. falciparum in erythrocytes, SYBR Green DNA, 72 h; series mostly up to 28.7 µM
Procedure, shortened: as §1

PC49 = assay: as above; settings: P. falciparum in erythrocytes, SYBR Green DNA, 72 h; series mostly up to 28.7 µM
Procedure, shortened: as §1

SC27B = assay: as above; settings: P. falciparum in erythrocytes, SYBR Green DNA, 72 h; series mostly up to 28.7 µM
Procedure, shortened: as §1

TAB109 = assay: as above; settings: P. falciparum in erythrocytes, SYBR Green DNA, 72 h; series mostly up to 28.7 µM
Procedure, shortened: as §1

TAB113 = assay: as above; settings: P. falciparum in erythrocytes, SYBR Green DNA, 72 h; series mostly up to 28.7 µM
Procedure, shortened: as §1

TAB165 = assay: as above; settings: P. falciparum in erythrocytes, SYBR Green DNA, 72 h; series mostly up to 28.7 µM
Procedure, shortened: as §1

W2 = assay: as above; settings: P. falciparum in erythrocytes, SYBR Green DNA, 72 h; series mostly up to 28.7 µM
Procedure, shortened: as §1

CRL-7250 = normal cell line; assay: Cytotoxic Profiling of Annotated Libraries Using Quantitative High-Throughput Screening (AID 1296008); settings: Five cell lines viability, CellTiter-Glo ATP luminescence, 48-72 h; max response: stronger effect = lower value; for max response: % is set by controls: 0 for no effect and ±100 for the full control effect
Procedure, shortened: (§2)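 Cytotoxicity was measured as CellTiter-Glo ATP luminescence, read after 10 min at room temperature. Compound treatment of the cells lasted 48 or 72 hr at 37 degrees Celsius in a qHTS format.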

HEK293 = assay: as above; settings: Five cell lines viability, CellTiter-Glo ATP luminescence, 48-72 h; max response: stronger effect = lower value
Procedure, shortened: as §2
Note: nearly all actives have a fitted effect of over 60% in size.
Potency is the fitted concentration of half-maximal effect.

CCNc1nc(Cl)nc(NCC)n1
inactive: Potency (ECU) | Potency (FAB9) | Potency (GB4) | Potency (HB3) | Potency (ICS) | Potency (JCK) | Potency (N140) | Potency (P93_24) | Potency (P94_40) | Potency (PAD) | Potency (PC15) | Potency (PC26) | Potency (PC49) | Potency (SC27B) | Potency (TAB109) | Potency (TAB113) | Potency (TAB165) | Potency (W2) | max response (CRL-7250) -9.95% | max response (HEK293) 1.01%

C[C@]12CC[C@H]3[C@@H](CCC4=CC(=O)CC[C@@]43C)[C@@H]1CC[C@@H]2C(=O)O
inactive: outcome (CRL-7250) | max response (HEK293) -4.71%

CC(C)[N+](C)(CCC(C(N)=O)(c1ccccc1)c1ccccc1)C(C)C
inactive: Potency (ECU) | Potency (FAB9) | Potency (GB4) | Potency (HB3) | Potency (ICS) | Potency (JCK) | Potency (N140) | Potency (P93_24) | Potency (P94_40) | Potency (PAD) | Potency (PC15) | Potency (PC26) | Potency (PC49) | Potency (SC27B) | Potency (TAB109) | Potency (TAB113) | Potency (TAB165) | max response (CRL-7250) 3.89% | max response (HEK293) -1%

COP(=O)(OC)OC=C(Cl)Cl
active: Potency (W2) 10.7 µM
inactive: Potency (ECU) | Potency (FAB9) | Potency (GB4) | Potency (HB3) | Potency (JCK) | Potency (N140) | Potency (P93_24) | Potency (P94_40) | Potency (PAD) | Potency (PC15) | Potency (PC26) | Potency (PC49) | Potency (SC27B) | Potency (TAB109) | Potency (TAB113) | Potency (TAB165) | outcome (CRL-7250) | max response (HEK293) -1.59%

O=C(CCCN1CCC(n2c(=O)[nH]c3ccccc32)CC1)c1ccc(F)cc1
active: Potency (ECU) 1.78 µM | Potency (FAB9) 3.98 µM | Potency (GB4) 0.809 µM | Potency (HB3) 1 µM | Potency (ICS) 0.316 µM | Potency (JCK) 3.55 µM | Potency (N140) 0.891 µM | Potency (P93_24) 0.891 µM | Potency (P94_40) 0.891 µM | Potency (PAD) 1.12 µM | Potency (PC15) 1.26 µM | Potency (PC26) 2.56 µM | Potency (PC49) 2.82 µM | Potency (SC27B) 2 µM | Potency (TAB109) 1 µM | Potency (TAB113) 1.26 µM | Potency (TAB165) 1 µM | Potency (W2) 0.642 µM
inactive: max response (CRL-7250) -0.196%

CCCCCCCCC(=O)NCc1ccc(O)c(OC)c1
inactive: Potency (ECU) | Potency (FAB9) | Potency (GB4) | Potency (HB3) | Potency (ICS) | Potency (JCK) | Potency (N140) | Potency (P93_24) | Potency (P94_40) | Potency (PAD) | Potency (PC15) | Potency (PC26) | Potency (PC49) | Potency (SC27B) | Potency (TAB109) | Potency (TAB113) | Potency (TAB165) | Potency (W2) | max response (CRL-7250) -16.7% | max response (HEK293) -94.9%

CCOC(=O)NC(O)C(Cl)(Cl)Cl (stereo not given)
inactive: Potency (ECU) | Potency (FAB9) | Potency (GB4) | Potency (HB3) | Potency (ICS) | Potency (JCK) | Potency (N140) | Potency (P93_24) | Potency (P94_40) | Potency (PAD) | Potency (PC15) | Potency (PC26) | Potency (PC49) | Potency (SC27B) | Potency (TAB109) | Potency (TAB113) | Potency (TAB165) | Potency (W2) | max response (CRL-7250) 0.547% | max response (HEK293) -1.01%

C[C@]12CC[C@H]3[C@@H](CC=C4C[C@@H](O)CC[C@@]43C)[C@@H]1CC[C@@H]2O
inactive: Potency (ECU) | Potency (FAB9) | Potency (GB4) | Potency (HB3) | Potency (ICS) | Potency (JCK) | Potency (N140) | Potency (P93_24) | Potency (P94_40) | Potency (PAD) | Potency (PC15) | Potency (PC26) | Potency (PC49) | Potency (SC27B) | Potency (TAB109) | Potency (TAB113) | Potency (TAB165) | Potency (W2) | max response (CRL-7250) -19.9% | max response (HEK293) -6.75%

CCCCCCCCCCCC[N+](C)(C)CCOc1ccccc1
active: Potency (ECU) 5.01 µM | Potency (FAB9) 7.94 µM | Potency (GB4) 5.36 µM | Potency (HB3) 6.31 µM | Potency (ICS) 2.24 µM | Potency (JCK) 12.6 µM | Potency (N140) 7.94 µM | Potency (P93_24) 4.47 µM | Potency (P94_40) 4.47 µM | Potency (PAD) 7.94 µM | Potency (PC15) 10 µM | Potency (PC26) 13.5 µM | Potency (PC49) 8.91 µM | Potency (SC27B) 7.08 µM | Potency (TAB109) 5.01 µM | Potency (TAB113) 4.47 µM | Potency (TAB165) 5.62 µM | Potency (W2) 3.79 µM | Potency (CRL-7250) 18.8 µM | Potency (HEK293) 8.41 µM

Cc1nnc2n1-c1sc(CCC(=O)N3CCOCC3)cc1C(c1ccccc1Cl)=NC2
inactive: outcome (CRL-7250) | outcome (HEK293)

O=C(O)c1nn(Cc2ccc(Cl)cc2Cl)c2ccccc12
inactive: Potency (ECU) | Potency (FAB9) | Potency (GB4) | Potency (HB3) | Potency (ICS) | Potency (JCK) | Potency (N140) | Potency (P93_24) | Potency (P94_40) | Potency (PAD) | Potency (PC15) | Potency (PC26) | Potency (PC49) | Potency (SC27B) | Potency (TAB109) | Potency (TAB113) | Potency (TAB165) | Potency (W2) | max response (CRL-7250) -5.04% and -7.58%

C[N+](C)(C)CCOC(=O)C(O)(c1ccccc1)c1ccccc1
inactive: Potency (ECU) | Potency (FAB9) | Potency (GB4) | Potency (HB3) | Potency (ICS) | Potency (JCK) | Potency (N140) | Potency (P93_24) | Potency (P94_40) | Potency (PAD) | Potency (PC15) | Potency (PC26) | Potency (PC49) | Potency (SC27B) | Potency (TAB109) | Potency (TAB113) | Potency (TAB165) | Potency (W2) | max response (CRL-7250) 1.11% | max response (HEK293) -0.686%
